Several values for one entry are separate records, joined by “and”; a condition that tells them apart may be missing. Equal values may be shown once. Inconclusive results are not listed. Activity calls are given as the source filed them. Calls follow the shape of the dose curve; as a rule, active = well fitted curve in the direction sought with a large enough effect; inconclusive = small, poorly fitted or top-dose-only effect, or another doubt; inactive = no such curve, though single readings can be large; an effect the other way counts as inactive or inconclusive.
Assays:
[1] = qHTS of pediatric cancer cell lines to identify multiple opportunities for drug repurposing: Primary screen for SK-N-MC cells (AID 1347093); also: potency is read from the fitted curve at half-maximal effect
Procedure, shortened: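 Metabolically active cells were quantified by ATP-dependent luminescence (CellTiter-Glo, 15 min at room temperature) following 48 h treatment. Cells had been plated at 500-1,000 per well and settled for 5 h beforehand.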

[2] = qHTS of pediatric cancer cell lines to identify multiple opportunities for drug repurposing: Primary screen for BT-37 cells (AID 1347094); also: potency is read from the fitted curve at half-maximal effect
Procedure, shortened: (§1)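 Luminescence from CellTiter-Glo served as readout of metabolically active cells after 48 h compound exposure. Titrations: MIPE 11-point, from 0.78 nM; NPC 8-point, from 0.59 nM (final). Concentration-response curves came straight from the primary screen.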

[3] = qHTS of pediatric cancer cell lines to identify multiple opportunities for drug repurposing: Primary screen for U-2 OS cells (AID 1347096); also: nearly all actives have a fitted effect of over 50% in size; also: potency is read from the fitted curve at half-maximal effect
Procedure, shortened: (§2)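 Cells (500-1,000/well) rested 5 h, then received compounds for 48 h; metabolically active cells were measured by CellTiter-Glo luminescence. Final concentrations spanned up to 46 µM (MIPE, 11-point) or 0.59 nM-46 µM (NPC, 8-point) in primary screens, 11-point in follow-ups.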

[4] = qHTS of pediatric cancer cell lines to identify multiple opportunities for drug repurposing: Primary screen for Saos-2 cells (AID 1347097); also: nearly all actives have a fitted effect of over 40% in size; also: potency is read from the fitted curve at half-maximal effect
Procedure, shortened: as §1

[5] = qHTS of pediatric cancer cell lines to identify multiple opportunities for drug repurposing: Primary screen for NB1643 cells (AID 1347099); also: nearly all actives have a fitted effect of over 50% in size; also: potency is read from the fitted curve at half-maximal effect
Procedure, shortened: as §1

[6] = qHTS of pediatric cancer cell lines to identify multiple opportunities for drug repurposing: Primary screen for BT-12 cells (AID 1347101); also: nearly all actives have a fitted effect of over 25% in size; also: potency is read from the fitted curve at half-maximal effect
Procedure, shortened: as §2

[7] = qHTS of pediatric cancer cell lines to identify multiple opportunities for drug repurposing: Primary screen for Rh18 cells (AID 1347102); also: nearly all actives have a fitted effect of over 65% in size; also: potency is read from the fitted curve at half-maximal effect
Procedure, shortened: as §2

[8] = qHTS of pediatric cancer cell lines to identify multiple opportunities for drug repurposing: Primary screen for OHS-50 cells (AID 1347103); also: nearly all actives have a fitted effect of over 40% in size; also: potency is read from the fitted curve at half-maximal effect
Procedure, shortened: as §2

[9] = qHTS of pediatric cancer cell lines to identify multiple opportunities for drug repurposing: Primary screen for RD cells (AID 1347104); also: nearly all actives have a fitted effect of over 55% in size; also: potency is read from the fitted curve at half-maximal effect
Procedure, shortened: as §1

[10] = qHTS of pediatric cancer cell lines to identify multiple opportunities for drug repurposing: Primary screen for MG 63 (6-TG R) cells (AID 1347105); also: nearly all actives have a fitted effect of over 50% in size; also: potency is read from the fitted curve at half-maximal effect
Procedure, shortened: as §1

[11] = qHTS of pediatric cancer cell lines to identify multiple opportunities for drug repurposing: Primary screen for Rh30 cells (AID 1347107); also: series mostly up to about 46 µM; nearly all actives have a fitted effect of over 75% in size
Procedure, shortened: as §2

[12] = qHTS of pediatric cancer cell lines to identify multiple opportunities for drug repurposing: Primary screen for Rh41 cells (AID 1347108); also: nearly all actives have a fitted effect of over 70% in size; also: potency is read from the fitted curve at half-maximal effect
Procedure, shortened: as §1

[13] = qHTS of pediatric cancer cell lines to identify multiple opportunities for drug repurposing: Primary screen for LAN-5 cells (AID 1347100); also: potency is read from the fitted curve at half-maximal effect
Procedure, shortened: as §2

[14] = qHTS of pediatric cancer cell lines to identify multiple opportunities for drug repurposing: Primary screen for control Hh wild type fibroblast cells (AID 1347106);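 also: series mostly up to about 46 µM; a drop in luminescence marks cytotoxicity and a rise apparent proliferation; nearly all actives have a fitted effect of over 55% in size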
Procedure, shortened: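 Cells (500-1,000/well) in growth media were settled 5 h at 37 degrees C, then given compounds for 48 h. Viability was read as CellTiter-Glo luminescence. Primary runs used MIPE at 11 points (0.78 nM-46 µM) and NPC at 8 points (0.59 nM-46 µM); follow-ups used 11 points.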

[15] = qHTS of pediatric cancer cell lines to identify multiple opportunities for drug repurposing: Primary screen for NB-EBc1 cells (AID 1347095); also: potency is read from the fitted curve at half-maximal effect
Procedure, shortened: as §1

[16] = qHTS of pediatric cancer cell lines to identify multiple opportunities for drug repurposing: Primary screen for SK-N-SH cells (AID 1347098); also: nearly all actives have a fitted effect of over 65% in size; also: potency is read from the fitted curve at half-maximal effect
Procedure, shortened: as §2

[17] = qHTS of pediatric cancer cell lines to identify multiple opportunities for drug repurposing: Confirmatory screen for NB1643 cells (AID 1347109); also: nearly all actives have a fitted effect of over 45% in size; also: potency is read from the fitted curve at half-maximal effect
Procedure, shortened: as §2

[18] = qHTS of pediatric cancer cell lines to identify multiple opportunities for drug repurposing: Confirmatory screen for A673 cells (AID 1347110);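 also: cells exposed to compound for 48 h before the viability read; nearly all actives have a fitted effect of over 65% in size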; also: potency is read from the fitted curve at half-maximal effect
Procedure, shortened: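 qHTS titration format: primary MIPE 0.78 nM-46 µM (11 pts), NPC 0.59 nM-46 µM; confirmation 11 pts. 48 h, CTG luminescence.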

[19] = qHTS of pediatric cancer cell lines to identify multiple opportunities for drug repurposing: Confirmatory screen for BT-12 cells (AID 1347112); also: nearly all actives have a fitted effect of over 55% in size; also: potency is read from the fitted curve at half-maximal effect
Procedure, shortened: as §2

[20] = qHTS of pediatric cancer cell lines to identify multiple opportunities for drug repurposing: Confirmatory screen for LAN-5 cells (AID 1347113); also: nearly all actives have a fitted effect of over 65% in size
Procedure, shortened: as §2

Measured: Potency

C#Cc1cccc(Nc2ncnc3cc(OCCOC)c(OCCOC)cc23)c1
inactive: [3] | [9] | [10] | [11]
active: [1] 1.05 µM and 7.5 µM | [2] 19.3 µM and 11 µM | [4] 16.6 µM | [5] 5.9 µM | [6] 24.3 µM | [7] 18.7 µM | [8] 19.3 µM and 6.92 µM | [12] 11.8 µM

CCCCCCCc1ccc(CCc2cccc(O)c2C(=O)O)cc1
active: [1] 9.35 µM
inactive: [3] | [4] | [5] | [13] | [7] | [14]

O=C(C=Cc1ccc(/C=C/C(=O)Nc2ccc(C3=NCCN3)cc2)cc1)Nc1ccc(C2=NCCN2)cc1
not listed: [1] | [12] | [17] | [18] | [19] | [20]
inactive: all other assays above

NC(=O)c1ccc(-c2nc(-c3ccc4c(c3)OCCO4)c(-c3ccccn3)[nH]2)cc1
inactive: [1] | [3] | [4] | [5] | [13] | [6] | [7] | [9] | [10] | [14] | [11]

CN1CCN(CCCN2c3ccccc3Sc3ccc(C(F)(F)F)cc32)CC1
active: [1] 1.05 µM | [4] 18.7 µM | [16] 12.2 µM and 7.64 µM | [5] 3.32 µM | [13] 16.6 µM | [6] 24.6 µM and 21.7 µM | [8] 27.6 µM and 19.3 µM | [9] 26.6 µM and 18.7 µM | [17] 23.3 µM | [18] 26.1 µM | [19] 23.3 µM
inactive: [3] | [7] | [11] | [12]

CNC(=O)c1ccccc1Sc1ccc2c(/C=C/c3ccccn3)n[nH]c2c1
inactive: [9] | [11]
active: [1] 2.99 µM | [15] 1.5 µM | [4] 13.3 µM | [6] 17.4 µM | [7] 10.6 µM | [8] 17.4 µM

O=C(NOC[C@H](O)CO)c1ccc(F)c(F)c1Nc1ccc(I)cc1F
inactive: [4] | [7] | [8] | [17] | [18]
active: [1] 0.0469 µM | [16] 0.341 µM | [9] 93.5 nM

CCOC(=O)N[C@@H]1CC[C@@H]2[C@@H](C1)C[C@H]1C(=O)O[C@H](C)[C@H]1[C@@H]2C=Cc1ccc(-c2cccc(F)c2)cn1
inactive: [7] | [10] | [14]
active: [1] 16.6 µM | [4] 5.9 µM | [16] 21.5 µM | [5] 16.6 µM

COc1cccc2cc(-c3nc(C4CCC(C(=O)O)CC4)n4ncnc(N)c34)[nH]c12 (stereo unspecified)
inactive: [5] | [13] | [11] | [17]
active: [1] 0.0235 µM | [15] 1.66 µM | [6] 0.344 µM | [8] 0.109 µM

CN[C@@H](C)C(=O)N[C@H]1CCCC[C@H]2CC[C@@H](C(=O)N[C@@H](c3ccccc3)c3cn(CCCCc4ccc(CCCCn5cc([C@@H](NC(=O)[C@@H]6CC[C@@H]7CCCC[C@H](NC(=O)[C@H](C)NC)C(=O)N76)c6ccccc6)nn5)cc4)nn3)N2C1=O
active: [1] 6.62 µM | [6] 27.3 µM | [7] 14.8 µM
inactive: [3] | [5] | [10] | [14]

CCN(c1ccccc1)c1cc(NC)[n+](C)c(C)n1
inactive: [1] | [3] | [4] | [5] | [6] | [7] | [8] | [9] | [10] | [14] | [11]

C[C@]1(c2nc3c(C(N)=O)cccc3[nH]2)CCCN1
inactive: [3] | [7] | [10] | [14] | [17] | [18] | [20]
active: [1] 1.18 µM | [4] 20.9 µM | [5] 9.35 µM

CC(=O)NC(C)c1ccc(Oc2ccc(OC(C)C)cc2)cc1 (stereo unspecified)
active: [1] 13.2 µM | [4] 18.7 µM | [6] 19.3 µM | [8] 21.7 µM
inactive: [3] | [16] | [14]

CCOc1ccn(-c2ccc(F)cc2)c(=O)c1C(=O)Nc1ccc(Oc2ccnc(N)c2Cl)c(F)c1
active: [1] 13.2 µM | [4] 16.6 µM | [13] 7.43 µM | [8] 19.3 µM | [18] 13.1 µM
inactive: [3] | [9] | [11] | [19] | [20]

Cc1c(CCOc2ccc(C(=O)O)cc2)c2cc(Cl)ccc2n1C(c1ccccc1)c1ccccc1
active: [1] 14.8 µM | [16] 24.1 µM
inactive: [3] | [4] | [7] | [10] | [14] | [12]

CO[C@@H]1[C@H](N(C)C(=O)c2ccccc2)C[C@H]2O[C@]1(C)n1c3ccccc3c3c4c(c5c6ccccc6n2c5c31)C(=O)NC4
inactive: [9] | [11] | [12] | [18]
active: [1] 0.662 µM | [3] 3.72 µM | [4] 0.833 µM | [16] 1.92 µM | [13] 0.526 µM | [7] 1.32 µM | [8] 2.17 µM | [10] 0.743 µM | [17] 3.29 µM

Reference: PubChem BioAssay (NCATS)
